The values that follow come from PubChem BioAssay (Tox21).

A short description of assay [1]: qHTS assay to identify small molecule antagonists of the thyroid receptor (TR) signaling pathway - cell viability counter screen (AID 743064). Note: nearly all actives have a fitted effect of over 50% in size. In a few lines:
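Plate GH3.TRE-Luc cells; incubate 4 h at 37 °C; add compound, then T3 to 1 nM final; incubate 23.5 h; add CellTiter-Fluor; incubate 30 min at 37 °C, 5% CO2; read fluorescence.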

Assay [2] deals with thyroid hormone receptor (rat, GH3 cells). The assay can be described thus: qHTS assay to identify small molecule agonists of the thyroid receptor (TR) signaling pathway (AID 743066; calls by dose curve). On the technique in general: qHTS replaces the single test concentration by a dilution series.
A short description of assay [3]: qHTS assay to identify small molecule antagonists of the estrogen receptor alpha (ER-alpha) signaling pathway - cell viability counter screen (AID 743074; calls by dose curve;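 note: HEK293 cells carrying ER-alpha-UAS-bla reporter stimulated with 17beta-estradiol; nearly all actives have a fitted effect of over 45% in size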).
Assay [4] can be described thus: qHTS assay to identify small molecule antagonists of the estrogen receptor alpha (ER-alpha) signaling pathway using the BG1 cell line - cell viability counter screen (AID 743081).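 Note: compound given together with 17beta-estradiol as the ER stimulus; series mostly up to about 70 µM; nearly all actives have a fitted effect of over 45% in size.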
The target in another assay is Aromatase (Homo sapiens) (UniProt P11511). The assay can be described thus: qHTS assay to identify aromatase inhibitors (AID 743083). Note: series mostly up to about 70 µM; nearly all actives have a fitted effect of over 55% in size.
A short description of assay [5]: qHTS assay to identify aromatase inhibitors - cell viability counter screen (AID 743084).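 Note: cells stimulated with testosterone during compound exposure; nearly all actives have a fitted effect of over 55% in size.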
Assay [6] deals with Aryl hydrocarbon receptor (Homo sapiens) (UniProt P35869). Briefly: qHTS assay to identify small molecule that activate the aryl hydrocarbon receptor (AhR) signaling pathway (AID 743085).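 For activation: HG2L7.5c1 human HepG2 liver cells with stably integrated DRE-driven firefly reporter; series mostly up to about 70 µM.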 Note: nearly all actives have a fitted effect of over 15% in size. Note: potency is the fitted concentration of half-maximal effect. The method, boiled down: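 Steps: seed HepG2-AhR-luc cells; allow 5 h at 37C; pin-transfer test compound or vehicle; incubate 24 h at 37C; add viability dye (30 min, 37C) and read fluorescence; add luciferase substrate (30 min, RT) and read luminescence.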

Assay [7] in a line: qHTS assay to identify small molecule that activate the aryl hydrocarbon receptor (AhR) signaling pathway - cell viability counter screen (AID 743086).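 Note: HepG2 liver cells carrying the AhR DRE luciferase reporter; series mostly up to about 70 µM; nearly all actives have a fitted effect of over 45% in size.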 The method, boiled down:
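HepG2-AhR-luc (HG2L7.5c1) cells, 4000/well, were preincubated 5 h at 37C, exposed to compound in qHTS format for 24 hr at 37C, then given CellTiter-Fluor for 30 min; viability was read as fluorescence in the reporter wells.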

The target in assay [8] is Peroxisome proliferator-activated receptor gamma (Homo sapiens) (UniProt P37231). Briefly: qHTS assay to identify small molecule agonists of the peroxisome proliferator-activated receptor gamma (PPARg) signaling pathway (AID 743094; active = well fitted activation curve with a large enough effect in the signal ratio in the repeat runs, not every such curve was filed as active; the % refers to the signal ratio). The method, boiled down: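 Fluorescence-based beta-lactamase readout in HEK293H PPARg UAS-bla cells after 17 h compound exposure (37C) and 1 h B/G FRET substrate incubation at room temperature.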

The target is the same in assay [9]. The assay can be described thus: qHTS assay to identify small molecule antagonists of the peroxisome proliferator-activated receptor gamma (PPARg) signaling pathway (AID 743191; calls by dose curve; note: series mostly up to about 63 µM; nearly all actives have a fitted effect of over 30% in size). In a few lines: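 GeneBLAzer PPARg UAS-bla HEK293H cells carrying a UAS-driven beta-lactamase reporter were plated at 3000 cells/well, preincubated 5 h at 37C, then given compound for 17 h at 37C; LiveBLAzer B/G FRET substrate was read after 1 h at room temperature.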

A short description of assay [10]: qHTS assay to identify small molecule antagonists of the peroxisome proliferator-activated receptor gamma (PPARg) signaling pathway - cell viability counter screen (AID 743194). Note: nearly all actives have a fitted effect of over 55% in size. In a few lines:
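PPARg-UAS-bla HEK293H cells were plated, rested 5 h at 37 C, then treated with compounds plus rosiglitazone (50 nM final) for 17 h at 37 C; viability was then read by CellTiter-Glo luminescence after 30 min at room temperature.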

The nature of assay [11]: qHTS assay for small molecule agonists of the antioxidant response element (ARE) signaling pathway (AID 743202; active = well fitted activation curve with a large enough effect in the signal ratio in the repeat runs, not every such curve was filed as active; the % refers to the signal ratio; note: potency is the fitted concentration of half-maximal effect). The method, boiled down: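 Following a 16 h, 37 C exposure of reporter HepG2 cells (ARE-driven beta-lactamase, 2,000 cells/well) to compounds, FRET substrate was applied for 2 h at room temperature and fluorescence intensity recorded.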
The nature of assay [12]: qHTS assay for small molecule agonists of the antioxidant response element (ARE) signaling pathway - cell viability counter screen (AID 743203; calls by dose curve; note: nearly all actives have a fitted effect of over 55% in size). In a few lines:
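Parallel cytotoxicity read-out for the ARE-bla screen: HepG2 reporter cells, 16 hrs with compounds, then CellTiter-Glo luminescence.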

Assay [13] in a line: qHTS assay for small molecule activators of the heat shock response signaling pathway - cell viability counter screen (AID 743209). Note: nearly all actives have a fitted effect of over 50% in size. The method, boiled down:
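To flag cytotoxic compounds, HSE-bla HeLa cells plated at 1500 cells/well were dosed for 5 h at 37 C, followed by the reporter FRET read and then CellTiter-Glo, with luminescence recorded 30 min after reagent addition.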

Assay [14] is described as follows: qHTS assay for small molecule activators of the heat shock response signaling pathway (AID 743210; active = well fitted activation curve with a large enough effect in the signal ratio in the repeat runs, with a control signal flat, not every such curve was filed as active; the % refers to the signal ratio; note: series mostly up to about 63 µM). In a few lines:
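Heat shock element–beta-lactamase HeLa reporter cells; qHTS with compounds for 5 h at 37 C; detection by FRET substrate fluorescence after 2.5 h at RT.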

The target in assay [15] is Estrogen receptor (Homo sapiens) (UniProt P03372). The assay can be described thus: qHTS assay to identify small molecule agonists of the estrogen receptor alpha (ER-alpha) signaling pathway (AID 743075; calls by dose curve;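 note: HEK293 GripTite cells with ER-alpha and UAS-driven beta-lactamase reporter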).
The target is the same in assay [16]. The assay can be described thus: qHTS assay to identify small molecule agonists of the estrogen receptor alpha (ER-alpha) signaling pathway using the BG1 cell line (AID 743079). Note: nearly all actives have a fitted effect of over 20% in size. Note: potency is the fitted concentration of half-maximal effect.
Assay [17] can be described thus: qHTS assay to identify small molecule antagonists of the thyroid receptor (TR) signaling pathway (AID 743065). The method, boiled down: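 GH3.TRE-Luc rat pituitary cells carrying two TR response elements driving luciferase were plated for 4 h, given compound plus 1 nM T3 (final), and incubated 23.5 h at 37 C. ONE-Glo luminescence measured reporter inhibition; CellTiter-Fluor fluorescence tracked cytotoxicity.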

Assay [18] has as its target Estrogen receptor (Homo sapiens) (UniProt P03372). The assay can be described thus: qHTS assay to identify small molecule antagonists of the estrogen receptor alpha (ER-alpha) signaling pathway (AID 743069; active = well fitted curve in the direction sought with a large enough effect in the signal ratio in the repeat runs, not every such curve was filed as active; the % refers to the signal ratio). The method, boiled down:
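A 17beta-estradiol challenge was applied right after compound transfer to ER-alpha-UAS-bla HEK293 cells previously kept in charcoal-stripped serum. Plates stood 18 hr at 37C and 5% CO2; fluorescence was read following 2 hr FRET substrate loading at room temperature.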

The nature of assay [19]: qHTS assay to identify small molecule antagonists of the estrogen receptor alpha (ER-alpha) signaling pathway using the BG1 cell line (AID 743080; calls by dose curve;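 note: BG1 cells stimulated with 17beta-estradiol alongside compound; series mostly up to about 70 µM; nearly all actives have a fitted effect of over 25% in size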). In a few lines: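 Endogenous full-length ER-alpha in BG1-Luc-4E2 cells drives a stably integrated 4×ERE luciferase gene; compounds were tested against 17beta-estradiol over 21.5 h, with luminescence and multiplexed viability fluorescence recorded.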

SMILES strings stand for the structures. Inconclusive results are not listed. Activity calls are given as the source filed them. Unless noted, calls come from the whole dose curve; as a rule, active = well fitted curve in the direction sought with a large enough effect in the repeat runs; inconclusive = weak or mixed curves; inactive = no such curve, though single readings can be large; an effect the other way counts as inactive or inconclusive.

Chain of Aromatase (Homo sapiens) (P11511 whole entry, looked up): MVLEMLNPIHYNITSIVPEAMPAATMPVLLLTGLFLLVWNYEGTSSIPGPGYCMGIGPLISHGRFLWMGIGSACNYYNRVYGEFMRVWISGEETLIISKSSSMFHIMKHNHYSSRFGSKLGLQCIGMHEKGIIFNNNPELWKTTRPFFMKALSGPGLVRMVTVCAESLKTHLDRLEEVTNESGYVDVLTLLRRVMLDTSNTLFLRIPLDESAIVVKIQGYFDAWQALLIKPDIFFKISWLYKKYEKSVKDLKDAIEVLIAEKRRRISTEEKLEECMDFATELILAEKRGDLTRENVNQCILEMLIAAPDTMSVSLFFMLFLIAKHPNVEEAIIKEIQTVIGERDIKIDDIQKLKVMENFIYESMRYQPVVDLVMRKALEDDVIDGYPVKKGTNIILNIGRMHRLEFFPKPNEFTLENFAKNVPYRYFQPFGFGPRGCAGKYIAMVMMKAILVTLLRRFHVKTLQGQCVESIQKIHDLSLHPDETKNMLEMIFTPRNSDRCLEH
Chain of Peroxisome proliferator-activated receptor gamma (Homo sapiens) (P37231 whole entry, looked up): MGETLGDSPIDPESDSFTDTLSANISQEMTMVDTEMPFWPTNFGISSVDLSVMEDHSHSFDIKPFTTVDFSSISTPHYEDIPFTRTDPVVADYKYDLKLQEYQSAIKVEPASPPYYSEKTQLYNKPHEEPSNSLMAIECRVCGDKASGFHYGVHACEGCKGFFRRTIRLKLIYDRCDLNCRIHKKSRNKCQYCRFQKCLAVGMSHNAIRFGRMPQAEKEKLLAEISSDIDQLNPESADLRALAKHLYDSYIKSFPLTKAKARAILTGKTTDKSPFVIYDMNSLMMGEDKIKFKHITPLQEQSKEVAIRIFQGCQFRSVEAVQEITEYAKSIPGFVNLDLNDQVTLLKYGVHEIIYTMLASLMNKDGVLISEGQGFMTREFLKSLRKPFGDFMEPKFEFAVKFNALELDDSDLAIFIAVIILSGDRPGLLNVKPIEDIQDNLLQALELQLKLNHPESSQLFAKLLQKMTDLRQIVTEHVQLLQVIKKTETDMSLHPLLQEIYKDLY
Chain of Aryl hydrocarbon receptor (Homo sapiens) (P35869 whole entry, looked up): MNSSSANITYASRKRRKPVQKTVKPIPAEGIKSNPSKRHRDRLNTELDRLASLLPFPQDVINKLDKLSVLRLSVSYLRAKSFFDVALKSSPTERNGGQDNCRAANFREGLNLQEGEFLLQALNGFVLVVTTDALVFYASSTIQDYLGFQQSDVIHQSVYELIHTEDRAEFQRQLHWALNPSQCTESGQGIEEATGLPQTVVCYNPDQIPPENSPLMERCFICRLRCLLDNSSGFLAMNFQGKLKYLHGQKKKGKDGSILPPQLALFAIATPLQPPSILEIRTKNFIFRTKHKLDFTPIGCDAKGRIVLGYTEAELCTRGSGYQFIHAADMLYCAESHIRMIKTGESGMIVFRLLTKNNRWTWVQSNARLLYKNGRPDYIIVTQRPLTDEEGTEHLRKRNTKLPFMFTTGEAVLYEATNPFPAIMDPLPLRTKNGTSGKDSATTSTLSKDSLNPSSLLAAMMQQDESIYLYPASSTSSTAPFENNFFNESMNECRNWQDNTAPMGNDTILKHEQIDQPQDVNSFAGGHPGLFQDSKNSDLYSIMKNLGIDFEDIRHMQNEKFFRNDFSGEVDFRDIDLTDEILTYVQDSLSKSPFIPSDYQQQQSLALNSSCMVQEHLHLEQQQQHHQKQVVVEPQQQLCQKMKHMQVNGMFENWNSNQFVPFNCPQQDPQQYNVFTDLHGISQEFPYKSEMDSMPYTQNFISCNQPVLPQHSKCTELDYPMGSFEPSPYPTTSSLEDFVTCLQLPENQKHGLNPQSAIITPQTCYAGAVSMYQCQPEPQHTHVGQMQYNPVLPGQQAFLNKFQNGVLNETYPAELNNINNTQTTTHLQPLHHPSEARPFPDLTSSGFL
Chain of Estrogen receptor (Homo sapiens) (P03372 whole entry, looked up): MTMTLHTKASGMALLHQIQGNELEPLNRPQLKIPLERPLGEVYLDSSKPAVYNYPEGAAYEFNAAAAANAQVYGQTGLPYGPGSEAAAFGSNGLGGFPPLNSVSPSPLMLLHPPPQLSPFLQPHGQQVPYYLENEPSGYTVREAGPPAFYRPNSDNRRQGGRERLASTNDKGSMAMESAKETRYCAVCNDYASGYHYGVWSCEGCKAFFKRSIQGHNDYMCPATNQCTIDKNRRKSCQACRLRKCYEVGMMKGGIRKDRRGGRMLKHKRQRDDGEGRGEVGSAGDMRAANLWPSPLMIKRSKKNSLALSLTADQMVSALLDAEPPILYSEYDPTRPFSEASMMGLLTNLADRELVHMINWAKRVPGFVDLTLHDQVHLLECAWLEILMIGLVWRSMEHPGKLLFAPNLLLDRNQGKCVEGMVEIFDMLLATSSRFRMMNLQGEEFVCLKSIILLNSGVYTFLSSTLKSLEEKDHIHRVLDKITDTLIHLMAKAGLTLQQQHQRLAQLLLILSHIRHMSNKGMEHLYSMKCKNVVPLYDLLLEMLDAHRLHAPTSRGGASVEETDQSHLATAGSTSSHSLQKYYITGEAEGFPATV

`CCc1ccc(C(=O)C(C)CN2CCCCC2)cc1` (stereo not given): the Potency result (in assay [1]; in [4]; in the assay with Aromatase (Homo sapiens); in assay [5]; in assay [6]; in [7]) was “inactive” in each case. The Potency result in [8], in assay [9], in [10] and in assay [12] was “inactive” in each case. The call in assay [2], in assay [3], in assay [13] and in assay [14] was inactive. The Potency in assay [11] was 23.7 µM (active).
In the case of `c1ccc(CCNc2nc(-c3ccccc3)cs2)cc1`, the Potency entry (in [1]; in assay [15]; in assay [4]; in the assay with Aromatase (Homo sapiens); in assay [5]; in assay [7]) was “inactive” in each case. Further, the Potency result in [8], in assay [9], in assay [10] and in [12] was “inactive” each time. Moreover, the molecule was classed as inactive in assay [2] and in [14]. The Potency in assay [16] is 0.944 µM (active); in assay [6], 15 µM (active).
For `CC(=O)CC/C=C(\C)CC/C=C(\C)CC/C=C(\C)CCC=C(C)C`, the Potency result (in assay [1]; in [4]; in the assay with Aromatase (Homo sapiens); in [5]; in assay [7]; in assay [8]) was “inactive” throughout. The Potency result in assay [9], in [10] and in assay [12] was “inactive” in each case. The molecule was called inactive in assay [2], in [3], in [13] and in assay [14].
As to `CC(C)C/C=C(\C=O)c1ccccc1`, the Potency result (in assay [17]; in assay [18]; in assay [15]; in assay [19]; in [4]; with Aromatase (Homo sapiens)) was “inactive” in each case. The Potency entry in assay [6], in assay [7], in assay [8], in [9], in [10] and in [11] was “inactive” each time. In addition, the Potency result in [12] was “inactive”. The result in [2], in assay [3], in assay [13] and in assay [14] was inactive. In addition, the Potency in assay [16] is 61.1 µM (active).
Turning to `CCOC(=O)CC(O)(CC(=O)OCC)C(=O)OCC`, the Potency entry in assay [17], in assay [18], in [15], in assay [16], in [19] and in assay [4] was “inactive” each time. Moreover, the Potency result (in the assay with Aromatase (Homo sapiens); in [5]; in assay [6]; in [7]; in [8]; in assay [9]) was “inactive” throughout. Besides, the Potency result in assay [10] and in assay [12] was “inactive” throughout. In addition, the molecule was called inactive in assay [2], in assay [3], in [13] and in assay [14].
Turning to `NCCOCCOCCN`, the Potency entry (in assay [1]; in assay [4]; in the assay with Aromatase (Homo sapiens); in assay [5]; in assay [6]; in assay [7]) was “inactive” each time. For the same molecule, the Potency entry in [9], in assay [10] and in assay [12] was “inactive” throughout. In addition, the call in assay [2], in [3] and in assay [13] was inactive. The Potency in [11] was 48.6 µM (active).
As for `FC1(F)C(F)(F)C(F)(F)C2(F)C(F)(C1(F)F)C(F)(F)C(F)(F)C1(F)C(F)(F)C(F)(F)C(F)(F)C(F)(F)C12F` (stereo not given), the Potency result (in assay [1]; in assay [4]; with Aromatase (Homo sapiens); in assay [5]; in [6]; in assay [7]) was “inactive” throughout. Moreover, the Potency result in [9], in [10], in [11] and in [12] was “inactive” throughout. Further, the result in assay [2], in [3] and in assay [13] was inactive.
Consider `O=C(c1ccc(Cl)cc1)c1ccc(Cl)cc1`, for which the Potency entry in assay [17], in [18], in [15], in assay [16], in assay [19] and in assay [4] was “inactive” in each case. In addition, the Potency entry (with Aromatase (Homo sapiens); in assay [5]; in assay [6]; in assay [7]; in assay [8]; in [9]) was “inactive” throughout. In addition, the Potency result in assay [10], in [11] and in [12] was “inactive” each time. In addition, the molecule was classed as inactive in assay [2], in assay [3] and in assay [13].
As for `O=C(O)c1ccc(O)c(O)c1`, the Potency entry in [17], in assay [18], in [15], in assay [16], in assay [19] and in [4] was “inactive” in each case. Also, the Potency entry (with Aromatase (Homo sapiens); in assay [5]; in assay [6]; in assay [7]; in [8]; in [10]) was “inactive” each time. Moreover, the Potency entry in assay [11] and in [12] was “inactive” throughout. The molecule was classed as inactive in [2], in assay [3], in assay [13] and in assay [14].
